# Compound activity deposited in PubChem BioAssay by several laboratories.
# Most compounds without a hit are left out; they make up all but 2.7% or so of the library.
# Mcl1-Bid inh = Mcl-1/Bid binding inhibitors, primary screen, biochemical, TR-FRET, 1536-well; TR-FRET Mcl-1/Bid-Dy647 peptide binding; inhibition, % at 21.7 µM; 220,000 tested, 0.97% active;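 active = compounds that cut the binding signal by more than half at the single screening dose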;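 note: His-tagged Mcl-1 with europium anti-His antibody binding Bid BH3 peptide; 0% = Mcl-1 plus peptide wells and 100% = peptide-only wells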
# Mcl1 Noxa PPI = Mcl-1/Noxa binding inhibitors, primary screen, biochemical, TR-FRET, 1536-well; AID 1022, 2008; inhibition, % at 21.7 µM; Induced myeloid leukemia cell differentiation protein Mcl-1 (Homo sapiens), Q07820; 220,000 tested, 1.5% active; TR-FRET Mcl-1/Noxa peptide binding, 2 h;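 active = compounds that cut the protein-peptide binding signal by more than 50% relative to plate controls in a single-dose test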;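 note: His-tagged Mcl-1 with rhodamine Noxa BH3 peptide and terbium anti-His antibody; 0% = Mcl-1 plus Noxa peptide wells and 100% = peptide-only wells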
# eIF4E-4G inh = eIF4E–eIF4G protein interaction inhibitors, primary screen, biochemical, uHTS, TR-FRET, eIF4GI fragment; inhibition, % at 21.7 µM; TR-FRET eIF4E-eIF4GI(517-606) binding, 2 h; AID 782, 2007; Eukaryotic translation initiation factor 4E (Mus musculus) + Eukaryotic translation …; 220,000 tested, 0.37% active;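 active = inhibition above about 30%, limit read from the data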;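 note: 0% = full FRET control wells and 100% = background wells lacking eIF4GI fragment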
# Pf gamet viab = late stage P. falciparum gametocyte viability inhibitors, primary screen, ATP luminescence, HTS | P. falciparum stage V gametocytes, 24 h | 150,000 tested, 0.065% active | inhibition, % at 10.9 µM;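 active = inhibition above the mean plus 3 SD of compounds within the control limits, set per campaign, cut at about 38% in these data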;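 note: 0% = DMSO wells and 100% = medium only without gametocytes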
# 14-3-3 Bad inh = inhibitors of 14-3-3 zeta/Bad binding, primary screen, biochemical, TR-FRET, bovine 14-3-3 zeta | TR-FRET 14-3-3zeta/Dy647-pBad peptide displacement, 1 h | inhibition, % at 21.7 µM | 220,000 tested, 0.71% active | AID 781, 2007;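 active = inhibition above about 70%, limit read from the data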;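 note: 0% = full 14-3-3 plus peptide FRET controls and 100% = background without 14-3-3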
# Mcl-1 Bim block = inhibitors of Bim peptide binding to Mcl-1, primary screen, biochemical, bead-based flow cytometry, multiplex. inhibition, % at 10 µM. 190,000 tested, 0.1% active. Bim peptide-Mcl-1 binding. AID 1009, 2008. Induced myeloid leukemia cell differentiation protein Mcl-1 (Homo sapiens), Q07820; in the data active = inhibition above about 40%;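 note: 0% = no compound tracer wells and 100% = peptide blocker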
# * marks the source's active call; other numbers are inactive results; . = no result shown; [ ] = another dose, or the depositor's remark.
SMILES,Mcl1-Bid inh,Mcl1 Noxa PPI,eIF4E-4G inh,Pf gamet viab,14-3-3 Bad inh,Mcl-1 Bim block
COc1cc(/C=C2\SC(=N)N(c3ccc(F)cc3)C2=O)ccc1O,-18,53*,-34,3,7,0
O=c1c2ccccc2nnn1CCO,-16,8,2,-11,-13,-3
O=C(Nc1ccccc1)c1cccc(=O)o1,-7,4,-2,-1,-1,.
Cc1sc2ncn(CC(=O)Nc3ccccc3F)c(=O)c2c1-c1ccccc1,-8,0,-1,1,-6,0
Oc1ccc(-c2[nH]ncc2-c2cccc3cccnc23)c(O)c1,5,27,92*,.,-3,-2
NS(=O)(=O)c1ccc(NC(=O)c2cccc(Cl)c2)cc1,-19,1,4,-5,-4,.
C=CCNc1nc(-c2ccc(O)c(C(N)=O)c2)cs1,-26,35,11,-6,76*,0
Cc1sc(NC(=O)c2sc3nc4c(C)cccc4cc3c2N)c(C#N)c1C,97*,96*,-2,-4,60,0
Cc1ccc(C)c(N(C)S(=O)(=O)c2ccc3[nH]cc(C(=O)NCCN4CCOCC4)c(=O)c3c2)c1,20,35,2,6,6,-2
Cc1nn(-c2ccccc2)c(Cl)c1C1C(C#N)=C(N)Oc2c1c(C)nn2-c1ccccc1 (configuration not stated),-26,60*,5,2,-5,-2
CCc1ccc(S(=O)(=O)Nc2cc(SCC(=O)O)c(O)c3ccccc23)cc1,-29,56*,5,-7,41,4
FC(F)(F)c1cc(-c2ccco2)nc(NCCc2ccccc2)n1,4,-12,-2,-7,-1,-1
O=C1c2ccccc2C(=O)N1CCCCN(C(=O)c1cccc([N+](=O)[O-])c1)c1ccc(Cl)cc1,54*,0,-1,-1,54,-1
O=[N+]([O-])c1ccc(NC(=S)NCCc2ccc(F)cc2)cc1,6,52*,5,.,-12,-16
S=C(NCC1CCCO1)N1CCN(c2nc(-c3ccccc3)cs2)CC1 (configuration not stated),-60,6,2,-6,-1,11
CC(C)Nc1ccc(C(CC(N)=O)NC(=O)c2ccccc2)cc1[N+](=O)[O-] (configuration not stated),.,.,.,12,.,.
CCN1CCN(Cc2ccc(NC(=O)c3cc(NC(=O)C4=NN(c5ccccc5)C(=O)C4)cc(OC)c3)cc2C(F)(F)F)CC1,-39,69*,-3,-21,60,.
CCN1CCCc2cc(CN(CCN3CCOCC3)C(=S)Nc3ccc(OC)c(OC)c3)ccc21,-66,25,-2,0,3,-1
CC(C)(C)c1c(Cl)c(O)c(-c2ccccc2)c(=O)n1-c1ccccc1,86*,36,33*,25,80*,-2
CCNCc1cc([N+](=O)[O-])ccc1OCC,-7,12,6,-4,13,-1
CC(NC(=O)CSc1nnc(CC(=O)Nc2ccc(Cl)c(Cl)c2)n1C)c1ccccc1 (configuration not stated),-1,14,43*[fluorescence artefact?],-8,62,0
COc1ccc2c(c1)CC(C1(O)C(=O)N(C)c3ccccc31)C2=O (configuration not stated),-3,-11,10,.,74*,-2
Cc1cc(Cl)ccc1N(CC(=O)NCc1ccc2c(c1)OCO2)S(C)(=O)=O,-36,1,4,-8,-8,-1
COc1cc(NC(=O)c2noc3c2CCC3)c(OC)cc1Cl,-14,63*,5,.,-2,-3
Cc1ccc(/C=N/n2cc(-c3ccccc3)[nH]c2=S)s1,-47,54*,-4,-3,-11,-8
SMILES,Mcl1-Bid inh,Mcl1 Noxa PPI,eIF4E-4G inh,Pf gamet viab,14-3-3 Bad inh,Mcl-1 Bim block
C[C@@H](C(=O)Nc1nc2ccc(F)cc2s1)N1C(=O)C2CC=CCC2C1=O (some centres not stated),95*,-8,0,25,-5,-2
Cn1c(CN2CCOCC2)nc2cc(NC(=O)COc3ccc([N+](=O)[O-])cc3)ccc21,-32,9,1,-4,-1,0
O=C(O)CCCCC1CCSS1 (configuration not stated),97*,74*,72*,.,99*,-2
Nc1nc2c(s1)CCc1c-2cnn1-c1ccccc1,-24,45,39*,.,0,8
CN1CCC/C1=C/C=C1\SC(=S)NC1=O,-37,-58,0,-22,-3,-5
Cc1cnc(C)c(N2CCC(C(=O)NCc3cccs3)CC2)n1,-9,2,-3,11,-18,-5
CCOC(=O)CSc1nc2ccsc2c(=O)n1C1CCN(C(=O)OCC)CC1,-21,9,-5,.,-8,-2
CCN(CC)C(=S)Oc1ccc(Cl)cc1Cl,-2,-4,5,-22,3,.
Cc1oc(-c2ccccc2)cc1C(=O)Nc1cccc(/C=C\C(=O)O)c1,-19,18,2,.,-6,0
COc1ccccc1NC(=O)CSc1nnnn1-c1ccccc1OC,.,.,.,-25,.,.
CC(=O)Oc1ccc(C(=O)Nc2cc(C)on2)cc1,.,.,.,0,.,.
O=C(Nc1cccc2cccnc12)c1ccc(Br)o1,-3,19,2,.,12,-1
CCC(C(=O)Nc1cc(Cl)ccc1OC)c1ccccc1 (configuration not stated),4,-1,10,.,3,-1
NC(=S)Nc1ccc(F)cc1F,77*,-12,3,-17,-2,.
S=C(Nc1ccc(Br)cc1)NC1CCCCC1,-18,7,3,-2,3,-2
C/C=C/C=C/C(=O)N1CC2(CC(c3cccc(NC(=O)/C=C/C)c3)=NO2)C[C@@H]1C(N)=O (some centres not stated),-29,4,-1,-9,2,.
O=C(N/N=C\c1cc([N+](=O)[O-])ccc1N1CCCC1)c1ccccn1,-22,10,0,1,-8,0
N#C/C(=C\c1ccncc1)c1nc2ccccc2o1,-23,31,96*,17,0,.
CCNC(=S)N=Nc1c(O)[nH]c2ccc([N+](=O)[O-])cc12,-33,16,2,.,-13,13
O=C(/C=C/c1ccco1)Nc1cc(Cl)ccc1C(=O)O,0,22,1,.,12,-2
